Compound activity from PubChem.
ADAM10 inh – inhibitors of human ADAM10; O14672; recombinant ADAM10, EDANS/DABCYL FRET peptide cleavage, 3 h; inhibition, % at 7 µM; 370,000 compounds, 0.62% hits; AID 720582;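 active means inhibition above a per-campaign cutoff equal to the mean of compounds falling between control-based bounds plus 3 SD, cut at about 20% in these data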;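 further: 0% = DMSO wells while the 100% control is not disclosed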
ADAM17 inh – ADAM17 inhibition, QFRET primary screen; 370,000 compounds, 0.83% hits; P78536; AID 720648; inhibition, % at 6.95 µM; recombinant ADAM17, EDANS/DABCYL FRET peptide cleavage;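 active means inhibition above the mean of compounds lying between control limits plus 3 SD, set per campaign, cut at about 8.5% in these data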;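 further: 0% = DMSO-only wells as the low control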
sPLA2-III inh – Blocks human group III sPLA2 activity; Q9NZ20; 370,000 compounds, 0.56% hits; QFRET BODIPY PC-A2 liposome hydrolysis, fluorescence; inhibition, % at 12.2 µM; AID 743126;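 active means inhibition above mean plus 3 SD of compounds lying within the high and low control bounds, cut at about 19% in these data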;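 further: 0% = median of test compound wells and 100% = no enzyme DMSO wells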
FAS-TE inh – inhibitors of human fatty acid synthase thioesterase domain. P49327. recombinant FAS-TE, OMFH fluorogenic substrate, fluorescence endpoint. inhibition, % at 15 µM. 360,000 compounds, 0.67% hits. AID 602261;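 active means compounds whose normalised, plate-corrected inhibition of enzyme fluorescence in the single-dose primary screen is 50% or more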;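 further: 0% = DMSO with enzyme and 100% = substrate without enzyme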
GRIN3A LBD mod – NR3A (human) ligand-binding domain modulation. NR3A LBD differential scanning fluorimetry, Tm shift; 0% = protein alone, 100% = glycine-bound protein. Tm shift relative to glycine control, % at 25 µM. 340,000 compounds, 2.5% hits. AID 1259313;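 active means melting temperature shift of at least 10% of the positive control shift, at one fixed dose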
FAS-TE conf – confirmation of human fatty acid synthase thioesterase inhibitors; shares compounds with FAS-TE inh; recombinant FAS-TE, OMFH fluorogenic substrate, fluorescence; inhibition, % at 15 µM; 2,300 compounds, 45% hits; AID 624325;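 active means compounds inhibiting the enzyme by at least 50% at 15 µM in any one of the replicates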;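 further: 0% = enzyme with DMSO only and 100% = wells lacking enzyme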
ADAM10 confirm – human ADAM10 inhibition, confirmation; shares compounds with ADAM10 inh; ADAM10 QFRET peptide cleavage, EDANS fluorescence; AID 743208; 2,100 compounds, 1% hits; inhibition, % at 6.95 µM;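 active means inhibition above about 20% chosen separately for each screening run, limit read from the data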;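 further: 0% = DMSO wells and 100% = marimastat wells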
ADAM17 counter – inhibits human ADAM17 in ADAM10 exosite counter-screen. shares compounds with ADAM10 inh. ADAM17 QFRET peptide cleavage, EDANS fluorescence. inhibition, % at 6.95 µM. 2,100 compounds, 0.5% hits. AID 743214;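 active means mean triplicate inhibition above the solvent-only control wells' mean plus 3 SD, cut at about 12% in these data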;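 further: 0% = DMSO wells and 100% = marimastat wells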
ADAM10 counter – counter-screen for ADAM17 exosite inhibitors: inhibitors of human ADAM10. shares compounds with ADAM17 inh. recombinant ADAM10, EDANS/DABCYL FRET peptide cleavage, 3 h. inhibition, % at 6.95 µM. 2,900 compounds, 47% hits. AID 743256;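 active means mean inhibition over the triplicate runs exceeds the activity threshold set in the earlier primary screen, cut at about 20% in these data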;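 further: 0% = DMSO wells and 100% = marimastat wells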
ADAM17 confirm – human ADAM17 inhibition, confirmation | shares compounds with ADAM17 inh | AID 743257 | inhibition, % at 6.95 µM | 2,900 compounds, 65% hits | recombinant ADAM17, EDANS/DABCYL QFRET peptide cleavage;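 active means mean inhibition across replicates above the hit cutoff set in the primary screen, cut at about 8.5% in these data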;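 further: 0% = DMSO wells and 100% = marimastat wells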
hGIII sPLA2 conf – human GIII-sPLA2 inhibition, confirmation; inhibition, % at 12.2 µM; 2,000 compounds, 34% hits; shares compounds with sPLA2-III inh; recombinant hGIII-sPLA2, BODIPY PC-A2 QFRET fluorescence;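 active means mean inhibition across triplicates above the hit cutoff set in the earlier primary screen, cut at about 19% in these data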;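 further: 0% = enzyme with DMSO and 100% = DMSO wells lacking enzyme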
BODIPY interf – optically interferes with 535nm fluorescence in sPLA2 counter-screen; 2,000 compounds, 8.5% hits; shares compounds with sPLA2-III inh; inhibition, % at 12.2 µM; BODIPY FL product fluorescence interference, QFRET;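 active means average inhibition above the solvent-only control mean plus 3 SD, cut at about 6% in these data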;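 further: 0% = DMSO with substrate plus product and 100% = DMSO with substrate alone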
Active calls of the source: *; / = not tested or not shown. Rows were chosen to be rich in hits. Some 4.3% of all compounds tested hit in one or more screens of this group.

SMILES	ADAM10 inh	ADAM17 inh	sPLA2-III inh	FAS-TE inh	GRIN3A LBD mod	FAS-TE conf	ADAM10 counter	ADAM17 confirm	others
CCn1c(SCC(=O)Nc2ncc(C(F)(F)F)cc2Cl)nnc1-c1cccc(C)c1	3.6	10.0*	-30.0	79.8*	0.3	81.4*	1.4	1.9
Clc1cccc(CN2CCN(c3ncc(Cc4ccccc4)cn3)CC2)c1Cl	-9.2	-3.3	-4.0	/	/	/	/	/
CCCCOc1ccc(-c2c(C#N)c(N)nc(SCC(N)=O)c2C#N)cc1	6.5	0.1	46.0*	75.9*	17.0*	92.2*	/	/	hGIII sPLA2 conf=17.9;BODIPY interf=-7.7
COc1cc(NC(=O)c2cc3c(Cl)nc4ccccc4c3s2)cc(OC)c1OC	6.0	-3.0	5.5	0.5	-3.4	/	/	/
COc1ccc(NC(=O)C(Sc2nnc(-c3ccncc3)n2-c2ccccc2C)c2ccccc2)cc1Cl (configuration not stated)	28.2*	15.2*	-17.8	55.7*	-17.0	14.5	30.4*	14.7*	ADAM10 confirm=7.4;ADAM17 counter=2.2
N/C(=N\OC(=O)CCC1CCCC1)c1cccc([N+](=O)[O-])c1	-5.2	-4.9	20.8*	62.4*	1.0	66.4*	/	/	hGIII sPLA2 conf=5.7;BODIPY interf=-8.1
CC(C)CNC(=O)OCc1cn(Cc2ccccc2Cl)nn1	-3.7	-0.4	4.9	/	/	/	/	/
CC(NC(=O)COC(=O)c1cc(NS(=O)(=O)c2ccc(Cl)c([N+](=O)[O-])c2)ccc1O)C1CC2CCC1C2 (configuration not stated)	22.2*	8.8*	-41.3	53.0*	12.7*	50.8*	38.1*	17.1*	ADAM10 confirm=9.1;ADAM17 counter=1.7
CN(Cc1ccccc1)C(=O)OCc1cn(Cc2cccc(F)c2F)nn1	-3.6	-0.4	-1.7	/	/	/	/	/
O=C(C(=O)N1CCC(CNS(=O)(=O)c2ccc3ccccc3c2)CC1)c1cc2ccccc2o1	11.4	4.4	-20.4	/	/	/	/	/
O=C(COc1cccc(Oc2ccccc2)c1)Nc1ccc(SC(F)F)cc1	18.1	10.2*	-23.4	81.0*	1.5	54.5*	31.7*	18.0*
N#Cc1c(-c2ccccc2)c(-c2ccccc2)nn(CC(=O)NNC(=O)Nc2ccc(Cl)c(Cl)c2)c1=O	8.8	14.7*	-22.7	68.9*	9.9	48.1*	27.1*	18.1*
Cc1cc(NC(=S)Nc2ccc(C)c(Cl)c2)n[nH]1	10.0	6.3	11.6	4.3	-6.0	/	/	/
O=C(CN1C(=O)NC(Cc2ccccc2)C1=O)Nc1ccc(OC(F)F)cc1 (configuration not stated)	6.4	-2.4	-1.2	-2.9	4.0	/	/	/
COc1cccc(N=C2NC(=O)/C(=C/c3cc([N+](=O)[O-])ccc3O)S2)c1	-0.1	-0.2	-9.8	-2.6	-7.5	/	/	/
CCOC(=O)c1cccc(-c2cc(C(=O)OC)c3n(c2=O)CCC3)c1	-44.8	-15.2	-3.0	/	/	/	/	/
Fc1ccc(C2=Nc3cccc4cccc(c34)N2)cc1	-0.5	-1.1	8.7	7.6	0.4	/	/	/
COC(=O)c1cc(-c2ccc(F)c(Cl)c2)c(=O)n2c1CCC2	-10.8	-5.8	-0.9	/	/	/	/	/
O=C(/C=C/c1cccc([N+](=O)[O-])c1)NCCSCc1ccccc1Cl	19.1	8.9*	-34.6	75.4*	-3.9	8.5	27.1*	13.6*
CCOC(=O)C1CCN(C(=O)c2ccc3c(Cl)c4c(nc3c2)CCCC4)CC1	1.3	-2.5	-6.9	42.8	-28.4	/	/	/
Cc1ccc(-n2c(SCC(=O)Nc3ccc4c(c3)OCCO4)nnc2-c2cnccn2)cc1	-1.6	-0.1	-0.6	/	/	/	/	/
COc1cc2c(cc1NC(=O)COC(=O)[C@@H](NS(=O)(=O)c1ccccc1)C(C)C)oc1ccccc12	19.4	10.5*	-38.7	66.9*	6.7	-4.6	-5.0	4.8
O=C1CC(N(CCc2ccccc2)C(=S)Nc2cc(Cl)ccc2Cl)C(=O)N1c1c(Cl)cccc1Cl (configuration not stated)	20.9*	12.1*	-10.5	56.0*	16.2*	9.0	23.5*	12.9*	ADAM10 confirm=14.7;ADAM17 counter=3.8
OCCCNc1ncnc2sc(-c3ccccc3)cc12	-213.7	-59.7	0.3	0.1	-1.0	/	/	/
CCOC(=O)c1cn[nH]c1NC(=S)Nc1ccc(OC)cc1	-0.1	-2.9	10.1	-139.1	-10.8	/	/	/
SMILES	ADAM10 inh	ADAM17 inh	sPLA2-III inh	FAS-TE inh	GRIN3A LBD mod	FAS-TE conf	ADAM10 counter	ADAM17 confirm	others
COc1ccc(/C=C2\SC(=S)N(CCCC(=O)N3CCOCC3)C2=O)cc1OC	0.7	-0.1	0.0	0.6	1.0	/	/	/
O=C(CSc1nc2ccccc2c(=O)n1-c1ccccc1Cl)Nc1cccc(S(=O)(=O)N2CCOCC2)c1	16.8	9.5*	-9.7	95.1*	-12.8	25.8	18.5	12.5*
COc1ccc2c(c1)[C@H]1[C@H](CO2)[C@H](c2ccccc2)[C@]2(C)C(=O)Nc3cc(F)ccc3C(=O)N12	13.4	10.0*	-2.6	53.7*	-13.6	29.6	-9.7	-0.5
CCOC(=O)c1cc(CC)sc1NC(=O)c1ccc(N2CCOCC2)c([N+](=O)[O-])c1	/	/	/	-7.4	1.5	/	/	/
CC(C)(C)OC(=O)NCCCC[C@H](NC(=O)c1[nH]cnc1C(=O)Nc1ccccc1)C(=O)OC(C)(C)C	36.0*	10.6*	-25.4	68.6*	-5.7	80.2*	44.3*	21.7*	ADAM10 confirm=3.9;ADAM17 counter=1.5
O=C1CN(C(=O)c2cc([N+](=O)[O-])ccc2Cl)C(c2ccccc2)c2cc(F)ccc2N1 (configuration not stated)	-3.1	3.1	30.6*	85.5*	-2.6	88.2*	/	/	hGIII sPLA2 conf=6.5;BODIPY interf=-7.0
